Compound activity deposited in PubChem BioAssay by Sanford-Burnham Center for Chemical Genomics.
Compounds with a hit are over-represented: about 4% of the library has one in this group of screens.
tim23-1 inh – tim23-1 yeast growth inhibition | S. cerevisiae tim23-1 growth, BacTiter-Glo luminescence, 24 h | inhibition, % at 20 µM | actives 1.3% (n = 330,000) | AID 463212;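 active = growth inhibition of the mutant yeast at or above 50%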;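 note: temperature-sensitive mutant grown at 25 °C; plate controls were DMSO-treated mutant yeast for no effect and medium wells lacking yeast for full effect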
tim10-1 inh – inhibits growth of tim10-1 mutant yeast; S. cerevisiae tim10-1 ts strain growth, BacTiter-Glo, 24 h; inhibition, % at 20 µM; actives 2.2% (n = 330,000);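 active = inhibition of at least 40%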;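 note: mutant grown at 25 °C; 0% = DMSO wells with yeast and 100% = wells holding no yeast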
TIM10 inh – inhibits growth of TIM10 yeast strain. S. cerevisiae TIM10 strain growth, BacTiter-Glo luminescence, 24 h. inhibition, % at 10 µM. actives 1.4% (n = 330,000);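 active = inhibition of 40% or more at the single tested concentration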;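 note: wild-type TIM10 isogenic control strain grown at permissive 25 °C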
NALP1 inh – inhibitors of NALP1 inflammasome in yeast | S. cerevisiae NALP1/ASC/caspase-1 growth, X-gal OD620, 72 h | inhibition, % at 10 µM | actives 0.61% (n = 280,000) | AID 2071; in the data active = inhibition mostly above about 24%, no sharp cut-off; inactive = mostly below about 32%
NALP3 yeast inh – blocks the NALP3 inflammasome reconstituted in yeast. actives 0.39% (n = 330,000). inhibition, % at 10 µM. AID 2825. Yeast reconstituted NLRP3/ASC/caspase-1, beta-gal luminescence, 24 h;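 active = inhibition of 50% or more; inactive = inhibition below 50%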;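 note: plate controls were induced DMSO wells for no effect and uninduced yeast grown without galactose for full effect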
tim10-1 conf – tim10-1 yeast growth inhibition, confirmed | shares compounds with tim10-1 inh | S. cerevisiae tim10-1 ts strain growth, BacTiter-Glo, 24 h | inhibition, % at 20 µM | actives 56% (n = 7,400) | AID 463213;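 active = inhibition of yeast growth at or above a set limit in either of two repeat tests at 20 µM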;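 note: tim10-1 mutant grown at permissive 25 °C to find synthetic lethal compounds; 0% = DMSO yeast wells and 100% = medium wells without yeast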
Starred values were filed as active, the others as inactive; . = no result shown.

SMILES	tim23-1 inh	tim10-1 inh	TIM10 inh	NALP1 inh	NALP3 yeast inh	tim10-1 conf
CCOc1ccc(OCCCC(=O)ON=C(N)c2ccccc2Cl)cc1	13	10	15	.	26	.
O=C1CC(c2ccccc2)CC(O)=C1C=Nc1ccc(Cl)cc1 (stereo not given)	7	27	26	11	-5	.
N#C/C(=C\c1ccccc1C(=O)O)c1nc2ccccc2[nH]1	-1	-13	12	2	15	.
Cc1ccc(/C=C2/NC(=O)N(Cc3ccccc3F)C2=O)s1	-19	13	0	19	-1	.
CCOc1ccc(C2/C(=C(\O)c3ccc4c(c3)OCCO4)C(=O)C(=O)N2CCN2CCOCC2)cc1OC (stereo not given)	-1	-23	-7	-5	12	.
CCN(Cc1ccccc1)S(=O)(=O)c1ccc(C(=O)N(CCCN(C)C)c2nc3c(C)c(C)ccc3s2)cc1	28	46*	5	.	19	-2
COc1ccc(NC(=O)CN2C(=O)C(C)Oc3ccccc32)cc1OC (stereo not given)	1	1	-9	0	12	.
CCOc1ccc(-c2cccc(NC(=O)COc3ccc(Cl)cc3)c2)nn1	7	22	16	12	14	.
COc1cccc(-c2csc(N3CCN(C(=S)Nc4ccccc4OC)CC3)n2)c1	22	34	14	9	5	.
COc1cc(/C=C/C(=O)O)cc(S(=O)(=O)Nc2ccc3c(c2)OCO3)c1OC	8	3	5	4	13	.
CCn1c(SCC(=O)c2c(N)n(C3CC3)c(=O)[nH]c2=O)nc2cc(S(N)(=O)=O)ccc21	-14	5	-12	.	6	.
C[C@@]12C(=O)Nc3ccc(Br)cc3C(=O)N1[C@H]1c3cc(Cl)ccc3OC[C@@H]1[C@@H]2c1ccccc1	37	28	27	.	19	.
C=CCNC(=S)NNc1nc2c(c(=O)[nH]1)C1(CCCCC1)Cc1ccccc1-2	31	52*	39	12	5	42*
Cc1cc2c(cc1C)C(c1cc(Br)ccc1F)CC(=O)N2 (stereo not given)	25	45*	9	24	14	28
CCN(CC)CCN(C(=O)c1ccc2c(c1)CCCC2)c1nc2ccc(F)cc2s1	38	18	18	-1	29	.
COc1ccc2c(O)c(-c3c(C)cc(C)cc3C)c(=O)[nH]c2c1	9	-20	-9	.	29	.
CN(C)c1ccc(/C=C/C(=O)c2ccc3c(c2)OCO3)cc1	13	-7	-12	.	33	.
COc1ccccc1N1CCN(C(=O)C2c3ccccc3Oc3ccccc32)CC1	33	45*	24	20	1	20
CC1CCCC2(C1)NC(=S)N(c1ccccc1)N2 (stereo not given)	-3	55*	-3	6	23	-34
COc1ccccc1NC1CCCCC1NS(=O)(=O)c1ccccc1 (stereo not given)	31	43*	15	24	1	6
Cc1cccc(CS(=O)(=O)c2ncc(Cl)c(C(=O)NCc3ccccc3)n2)c1	38	44*	17	15	32	-39
CCn1c(N2CCN(S(=O)(=O)c3ccccc3)CC2)nc2ccccc21	24	-2	3	3	21	.
Cc1c(OCC(=O)NCCCN2CCOCC2)ccc2c3c(c(=O)oc12)CCCC3	9	46*	25	14	15	26
COCCCNc1c2c3c(cccc3[nH]c1=O)C(=O)c1ccccc1-2	16	41*	31	15	-3	23
CC(C)c1ccc(NC(=O)CCCN2C(=S)NC(C)(C)CC2C)cc1 (stereo not given)	38	43*	15	21	4	10
SMILES	tim23-1 inh	tim10-1 inh	TIM10 inh	NALP1 inh	NALP3 yeast inh	tim10-1 conf
O=C(Nc1nc(-c2ccccn2)cs1)c1cccc(S(=O)(=O)N2CCOCC2)c1	23	29	11	.	5	.
N=c1n(Cc2ccccc2)c2ccccc2n1CC(O)COc1ccc(Cl)cc1Cl (stereo not given)	7	40*	18	12	21	-1
N#C/C(=C\c1ccc[nH]1)C(=O)Nc1ccccc1[N+](=O)[O-]	-5	-15	-13	17	17	.
COc1ccc(Cc2nnc(SCC(=O)Nc3ccccc3C)n(N)c2=O)cc1	-4	6	3	.	9	.
O=C1CC(c2cc([N+](=O)[O-])ccc2Cl)c2c(ccc3ccccc23)N1 (stereo not given)	-8	5	4	25	3	.
O=C(NNC(=O)C1CC(c2cccs2)=NO1)Nc1ccccc1 (stereo not given)	6	-6	11	18	10	.
C/C(=N\NC(=O)CNc1cccc(C)c1)c1ccc(Br)s1	40	40*	34	-24	18	22
O=C(CSc1nccn(-c2cccc(F)c2)c1=O)Nc1ccc(Cl)cc1F	40	-10	-10	15	25	.
O=S(=O)(c1ccccc1)N1CCC(=NO)CC1	13	9	-17	-7	-10	.
COc1ccc(S(=O)(=O)Nc2noc3ccccc23)cc1	3	7	-3	9	1	.
Nc1nc(C(=O)N2CCOCC2)nn1S(=O)(=O)c1ccc(Cl)cc1	7	10	-2	7	5	.
Cc1csc(CNC(=O)C2CCC(=O)N(CCc3cccc(F)c3)C2)n1 (stereo not given)	9	5	7	-1	-14	.
COc1ccc(CCNC(=S)NC(=O)c2cccc([N+](=O)[O-])c2)cc1OC	37	41*	24	13	25	27
Cc1ccc(C)c(/C=N/n2cc(-c3ccccc3)[nH]c2=S)c1	3	35	35	-6	2	.
Cc1c(Cl)cccc1NC(=S)N1CCCCCC1	29	44*	24	13	11	16
COc1ccc2cc3cc(C(=O)N(C)C4CCCCC4)oc3nc2c1	49	45*	15	-11	19	-13
COc1ccc(N2CCN(C(=O)CSc3nnc4n3C(C)(C)Cc3ccccc3-4)CC2)cc1	38	46*	17	7	-3	25
CC[n+]1ccccc1/C=C1\Sc2ccc(C)cc2N1C	24	41*	6	14	13	12
COc1ccccc1N(C(=O)CNC(=O)c1ccco1)C(C(=O)NCC1CCCO1)c1ccccc1 (stereo not given)	5	1	11	-8	-10	.
CCCCN(C(=O)C1CCCC1)c1c(N)n(CCC)c(=O)[nH]c1=O	0	-23	5	.	22	.
Cc1ccc(NC(=O)C2=C(O)CCn3c2nc2ccccc23)cc1	27	43*	20	10	16	0
COc1cc2c(cc1OC)C(C)N(C(=O)c1cc3c(C)cc(C)cc3[nH]1)CC2 (stereo not given)	39	41*	21	0	13	10
Cc1cc(C)c(NS(=O)(=O)c2cccc3cccnc23)c(C)c1	27	22	14	10	25	.
CCOC(=O)C1CCCc2c1[nH]c1ccc(Cl)cc21 (stereo not given)	34	43*	20	-4	26	32*
